PubChem BioAssay (Tox21)
Results filed as inconclusive are left out. The source made the active and inactive calls. Calls follow the shape of the dose curve; as a rule, active = well fitted cell-killing curve with a large enough effect in the repeat runs; inconclusive = weak or mixed curves, or effect the other way; inactive = no such curve, though single readings can be large or run the other way.

Assay: qHTS assay to identify small molecule antagonists of the vitamin D receptor (VDR) signaling pathway - cell viability counter screen (AID 743225); also: nearly all actives have a fitted effect of over 50% in size
Conditions: VDR-bla HEK293T viability, CellTiter-Glo luminescence, 16 h; series mostly up to 61 µM
Excerpt: U.S. Tox21 Program National Center for Advancing Translational Sciences [NCATS] NIH Chemical Genomics Center [NCGC] U.S. Environmental Protection Agency [EPA] National Institutes of Environmental Health Sciences [NIEHS] National Toxicology Program [NTP] U.S. Food and Drug Administration [FDA] Tox21 Assay Overview: The vitamin D receptor (VDR), a member of nuclear hormone receptor superfamily, plays a critical role in calcium homeostasis and bone metabolism. It is also involved in cell differentiation and growth, and thrombogenicity. To identify the compounds that inhibit VDR signaling, the VDR-UAS-bla HEK 293T cell line (Invitrogen, Carlsbad, CA, USA) containing a beta-lactamase reporter gene under the control of an upstream activator sequence (UAS) was used to screen the Tox21 10K compound library. The cytotoxicity of the Tox21 compound library against the VDR-bla cell line was tested in parallel by measuring the cell viability using CellTiter-Glo assay (Promega, Madison, WI) in the same wells.
Tox21 Assay Protocol Summary: VDR-bla cells were dispensed at 2,000 cells/5 uL of assay medium per well into black wall/clear-bottom 1536-well plates using a Multidrop Combi (Thermo Fisher Scientific, Waltham, MA) dispenser. After the assay plates were incubated at a 37C and 5% CO2 for 4 h, 23 nL of compounds dissolved in DMSO, positive controls or DMSO only was transferred to the assay plate by a Pintool station (Kalypsys, San Diego, CA), followed by addition of 1 uL of 1-alpha, 25-Dihydroxy Vitamin D3 (3 nM, final concentration in the wells) using a Bioraptr Flying Reagent Dispenser (FRD) workstation (Beckman Coulter, Indianapolis, IN). The plates were incubated at 37C and 5% CO2 for 16 h, and then 1 uL of LiveBLAzerTM B/G FRET substrate was added using a Bioraptr FRD. The plates were incubated at room temperature for 2 h and fluorescence intensity was measured by an Envision plate reader (PerkinElmer, Shelton, CT). For cell viability readout that measures cytotoxicity, 3 ul/well of CellTiter-Glo reagent was added into the assay plates using a Bioraptr FRD. After 30 min incubation at room temperature, the luminescence intensity in the plates was measured using a ViewLux plate reader (PerkinElmer).

SMILES	outcome
CCC1(c2ccccc2)C(=O)N=C(O)NC1=O (stereo not given)	inactive
CCN(CC)C(C)C(=O)c1ccccc1 (stereo not given)	inactive
COc1cc(OC)nc(NC(=O)NS(=O)(=O)c2ncccc2OCC(F)(F)F)n1	inactive
CC1(C)CON(Cc2ccccc2Cl)C1=O	inactive
O=C1CN=C(c2ccccc2)c2cc([N+](=O)[O-])ccc2N1	inactive
COC(=O)C(c1ccccc1)C1CCCCN1 (stereo not given)	inactive
C#CCN1C(=O)COc2cc(F)c(N3C(=O)C4=C(CCCC4)C3=O)cc21	inactive
CCOP(=S)(Oc1cnc(C(C)(C)C)nc1)OC(C)C (stereo not given)	inactive
O=[N+]([O-])c1cccc(O)c1	inactive
CSc1ccc(C(=O)C(C)(C)N2CCOCC2)cc1	inactive
ClC(Cl)C(Cl)Cl	inactive
CC(C)(C)C(=O)C(Oc1ccc(Cl)cc1)n1cncn1 (stereo not given)	inactive
O=C(CCN1CC1)OCC(CO)(COC(=O)CCN1CC1)COC(=O)CCN1CC1	inactive
CC(Oc1ccc(Oc2ncc(C(F)(F)F)cc2Cl)cc1)C(=O)O (stereo not given)	inactive
Cc1ccccc1CO[C@@H]1C[C@@]2(C(C)C)CC[C@]1(C)O2	inactive
N#CCCC#N	inactive
COC(=O)C(C)Oc1ccc(Oc2ccc(Cl)cc2Cl)cc1 (stereo not given)	inactive
CCCCN(CCCCO)N=O	inactive
CCOC(=O)CP(=O)(OCC)OCC	inactive
O=[N+]([O-])c1ccc(CBr)cc1	inactive

SMILES	outcome
CCCSC(=O)N(CCC)CCC	inactive
Nc1ccccc1Cl	inactive
CN(C)CCc1ccc(O)cc1	inactive
CCCCCCI	inactive
C[C@H]1CCC[C@H](O)CCCCCc2cc(O)cc(O)c2C(=O)O1	inactive
N#Cc1ccncc1	inactive
Nc1cc2c3c(c1)C(c1ccccc1)=N[C@@H](NC(=O)c1cccnc1)C(=O)N3CC2	inactive
CC1CN1P(=O)(N1CC1C)N1CC1C (stereo not given)	inactive
C[C@]12CC[C@H]3[C@@H](CCC4=CC(=O)CC[C@@]43C)[C@@H]1CC[C@@H]2C(=O)O	inactive
CCOC(=O)NC(=S)Nc1ccccc1NC(=S)NC(=O)OCC	inactive
CNC(=O)Oc1ccc(N(C)C)c(C)c1	inactive
NC(=O)O	inactive
CCC(C)(C)c1cc(-n2nc3ccccc3n2)c(O)c(C(C)(C)CC)c1	inactive
CNNC	inactive
CC(C)(C)OC(=O)c1ncn2c1[C@@H]1CCCN1C(=O)c1c(Br)cccc1-2	inactive
CCOP(=S)(OCC)Oc1ncn(-c2ccccc2)n1	inactive
O=C(Nc1ccccc1)N(Cc1ccc(Cl)cc1)C1CCCC1	inactive
O=P(O)(Oc1ccccc1)Oc1ccccc1	inactive
CC(C)CC(N(C)C)C1(c2ccc(Cl)cc2)CCC1 (stereo not given)	inactive
ClCCOCOCCCl	inactive
